Laboratory results as given in PubChem BioAssay (NCI).
The panel holds about 83,000 compounds, 20% with a hit somewhere; the sample as a whole holds those more often.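 For each line, cells grew in 96-well plates with the test compound present at a single concentration for 48 hours.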 A number with no mark means an inactive call. Active and inactive are the calls of the source. The calls were made as follows: active = growth percent below 10; inactive = the rest.

These molecules were tested on CAKI-1 renal (assay: NCI-60 one-dose screen, 48 h (100 = growth as untreated, 0 = no growth, -100 = all killed)). Conditions: 10 µM unless noted.

SMILES	growth
COc1cc(CNS(=O)(=O)c2ccc(C)cc2)ccc1OCc1cn(-c2ccc(Br)cc2)nn1	91.6%
Cc1ccc(Cl)cc1Nc1nc(C(F)(F)F)ccc1C(=O)N/N=C/c1cccnc1	14.3%
COc1cc2c(c(OC)c1OC)-c1ccc(OC)c(=O)cc1[C@@H](NC(=O)CCl)CC2	30.1%
Fc1ccc(Nc2nc3nonc3nc2Nc2ccc(I)cc2)cc1	11.3%
CO[C@H]1/C=C(/C)CCC[C@H](C)[C@H](O)[C@@H](C)C(=O)C(C)(C)[C@@H](O)CC(=O)O[C@@H]1/C(C)=C/c1csc(C)n1	10.8%
COCCn1c(-c2csc(-c3cn(C)c4ccc(OC)cc34)n2)cc2cccnc21	74.8%
CCNc1nc(-c2ccc(Cl)c(OC)c2)c(-c2ccnc(NCCCNS(=O)(=O)c3ccc(Cl)cc3)n2)s1	59%
O=C1COCCN1c1ccc(Nc2nc(Cl)nc(OCc3cn(Cc4ccccc4)nn3)n2)cc1	84.4%
N#Cc1c(-c2ccc(Cl)cc2)nc(SCC(=O)NC2=NN=C(c3ccccc3)CS2)[nH]c1=O	77%
Cc1cc2c(O)c(-c3cccc(Cl)c3)c3sc(=O)oc3c2cc1C	40.5%
CC1=C(CCC(C)N(C)Cc2ccc(OCCCN3CCCC3)cc2)C(C)(C)CCC1 (stereo unspecified)	49.9%
N#Cc1cccc(-c2c(-c3ccc4ccccc4c3)oc3ccccc3c2=O)c1	45.5%
Cc1nc2sc(C(=O)Nc3ccccc3)c(N)c2cc1C(=O)c1ccccc1	35.6%
O=C(O)CNC1=C(Cl)C(=O)c2ccccc2C1=O	76.7%
CCCCCC(=O)OCC(=O)O[C@@H]1C[C@]2(C(C)C)O[C@@]1(C)[C@@H]1CC[C@@H](C)[C@H]1[C@@H]2OC(=O)/C=C/c1ccccc1	-4.76% (active)
CN1C(=O)/C(=C/c2ccc(C(=O)Nc3ncc(Cc4ccc(Cl)cc4)s3)cc2)SC1=S	21.2%
C#CCOc1ccc2ncnc(Nc3cccc(NC(=O)C=C)c3)c2c1	45.5%
CN(CCOc1ccc(C#N)cc1)CCOc1ccc(C#N)cc1	99.7%

SMILES	growth
CCOC(=O)c1c(NC(=O)c2ccc(C(C)C)cc2)sc2c(CN(C)C)c(O)ccc12	75.7%
COC(=O)c1c2c(c[n+]([O-])c1C)C(=O)C(NCc1ccccc1)=CC2=O	3.84% (active)
Nc1ncnc2c1N=C(c1ccc3c(c1)OCO3)CC(c1ccc([N+](=O)[O-])cc1)N2 (stereo unspecified)	99.2%
N#C/C(=C/c1ccc([N+](=O)[O-])cc1)n1nnc2cc(F)c(F)cc21	71.2%
CCN1CCN(c2cc(C(=O)Nc3nc(-c4cc(OC)c(OC)c(OC)c4)cs3)cc(C(F)(F)F)c2)CC1	84%
CN1CCN(c2ccc(C(=O)Nc3cccc(C#Cc4cccc5[nH]nc(N)c45)c3)cc2C(F)(F)F)CC1	-96.2% (active)
CN1CCN(c2ccc(NC(=O)c3cncnc3Nc3ccc(OCc4ccccn4)c(Cl)c3)cc2)CC1	64.2%
c1ccc(CNc2c3ccccc3nc3ccccc23)cc1	33.1%
C/C(=N\NC(=O)c1ccccc1O)c1cccc(/C(C)=N/NC(=O)c2ccccc2O)n1	14.5%
N#Cc1c(NC(=O)c2ccccc2)sc2c1CCC(=O)C2	-27.3% (active)
CCO/C=N/C1=C(C#N)C(c2ccc(OC)cc2)c2sc3c(F)cccc3c2O1 (stereo unspecified)	25.2%
O=C(CI)NC1Oc2ccccc2-c2oc(=O)c(-c3ccccc3)cc21 (stereo unspecified)	-100% (active)
Brc1ccc2[nH]cc(-c3nonc3-c3c[nH]c4ccccc34)c2c1	25.3%
Fc1ccc2[nH]cc(-c3nonc3-c3c[nH]c4ccc(Br)cc34)c2c1	12.4%
N#CC1C=CN(CC(N)=O)c2ccc3cccnc3c21 (stereo unspecified)	91.2%
CCOC(=O)CSc1ncnc2c1c(-c1ccccc1)c(-c1ccccc1)n2-c1ccc(C)cc1	75.6%
O=C(Cn1c2c(c3ccccc31)CCCC2)Nc1ccc(-c2nc3ccccc3s2)cc1	100%
CC(C)=CCC[C@](C)(O)[C@H]1CC[C@]2(C)[C@@H]1CC[C@@H]1[C@@]3(C)Cc4nccnc4C(C)(C)[C@@H]3CC[C@]12C	70.2%
